Assay outcomes deposited in PubChem by National Center for Advancing Translational Sciences (NCATS).
Most compounds without a hit are left out; they make up all but 7.3% or so of the library.
FLuc modulator: inhibits or activates purified firefly luciferase, miR-21 counter-screen; purified FLuc, Km substrates, luminescence inhibition; Potency, µM (top dose mostly 57.5 µM), inactives show top-dose activity change, negative = inhibition, hits mostly inhibitors; actives 6.9% (n = 360,000); AID 588342;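 also: plate controls were vehicle for no effect and reference inhibitor for full effect; nearly all actives have a fitted effect of over 55% in size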
Target sequence (P08659 whole entry, looked up): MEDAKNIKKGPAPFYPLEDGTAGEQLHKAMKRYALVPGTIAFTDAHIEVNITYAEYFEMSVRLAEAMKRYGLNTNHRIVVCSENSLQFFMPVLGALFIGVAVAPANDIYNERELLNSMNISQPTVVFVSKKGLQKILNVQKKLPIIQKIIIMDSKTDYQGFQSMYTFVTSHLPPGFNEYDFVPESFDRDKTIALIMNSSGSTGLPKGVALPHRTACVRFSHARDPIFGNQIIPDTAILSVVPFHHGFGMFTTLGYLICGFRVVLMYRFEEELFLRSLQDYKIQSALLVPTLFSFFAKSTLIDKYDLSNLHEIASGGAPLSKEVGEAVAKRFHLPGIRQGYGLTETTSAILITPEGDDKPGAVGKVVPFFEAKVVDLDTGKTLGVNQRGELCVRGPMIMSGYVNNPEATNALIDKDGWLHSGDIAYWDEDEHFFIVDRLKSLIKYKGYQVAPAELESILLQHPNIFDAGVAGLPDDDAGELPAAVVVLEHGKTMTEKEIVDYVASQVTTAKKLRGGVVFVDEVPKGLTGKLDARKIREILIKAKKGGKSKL
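Purified P. pyralis luciferase, 10 nM final, with Km-level 10 uM D-luciferin and 10 uM ATP in 50 mM Tris acetate pH 7.5, 10 mM Mg acetate, 0.01% Tween-20, 0.05% BSA; 6-point qHTS titration about 60 µM downward; luminescence read.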
ELG1 genotox: induces genotoxicity in HEK293T cells with luciferase-tagged ELG1; Potency, µM (series often up to 46 µM), for inactives: at the top dose activity change, positive = activation, actives largely listed as activators; HEK293T ELG1-luciferase reporter, luminescence, 16 h; actives 1.3% (n = 330,000); also: % of control where 0% means no effect; nearly all actives have a fitted effect of over 60% in size
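16 hr compound incubation (37 °C, 5% CO2) of HEK293T cells carrying luciferase-tagged ELG1; luciferase then measured by ONE-Glo luminescence after 30 min at RT.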
NPC1 prom act: activators of NPC1 promoter; Huh7 NPC1 promoter luciferase reporter, 24 h; Potency, µM (doses to about 9.22 µM), for inactives: at the highest dose activation, usual class: activators; actives 2.4% (n = 320,000); also: % of control where 0% means no effect; nearly all actives have a fitted effect of over 60% in size
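Luciferase expression driven by the NPC1 promoter was measured in stably transfected Huh7 cells after a 24 h compound incubation, using a luciferase reagent and a luminescence read.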
Rab9 prom act: Rab9 promoter activation; actives 2.8% (n = 320,000); Potency, µM (titrated, usually from 9.22 µM), without a hit: at the highest dose activation, negative = inhibition, hits mostly activators; Huh7 Rab9 promoter-luciferase reporter, luminescence, 24 h; also: % of control where 0% means no effect; nearly all actives have a fitted effect of over 60% in size
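Stable Rab9-luc Huh7, 1500 cells/well, 2 h settle; cmpd in DMSO, 24 h, 37 °C/5% CO2; luciferase reagent 10 min RT; luminescence.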
KinaseGlo FLuc: Kinase-Glo luciferase inhibition (counter-screen) | Potency, µM (top dose mostly 38.3 µM), without a hit: top-dose activity change, negative = inhibition, hits mostly inhibitors | Q27757 | actives 0.28% (n = 200,000) | Kinase-Glo luciferase, ATP luminescence, 8 min; also: % is scaled to controls: 0 for no effect and ±100 for the full control effect; nearly all actives have a fitted effect of over 60% in size
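Compounds were added to a substrate mix at pH 7.2 (50 mM imidazole, 10 uM ATP, within the enzyme's linear range), followed by Kinase-Glo detection reagent; luminescence was measured after 8 minutes at ambient temperature.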
SMN2 splice enh: increases expression of the SMN2 splice variant; AID 1458; HEK293 SMN2-luciferase splicing reporter, luminescence, 30-36 h; Potency, µM (series often up to 46.1 µM), without a hit: top-dose activity change, positive = activation, hits mostly activators; actives 2.8% (n = 210,000); also: % of control where 0% means no effect; nearly all actives have a fitted effect of over 55% in size
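HEK293 cells carry an SMN2 […]–luciferase reporter in which exon 7 inclusion puts luciferase in frame. Cells were plated 10-12 h before compound addition, then incubated 30-36 h at 37C. ONE-Glo luminescence was read; sodium butyrate at 4.5 mM final served as control.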
Active calls of the source: *; ? = inconclusive; . = no result given; [ ] = dose if it differs, or a comment. Calls follow the shape of the dose curve; as a rule, active = well fitted curve in the direction sought with a large enough effect; inconclusive = small, poorly fitted or top-dose-only effect, or another doubt; inactive = no such curve, though single readings can be large; an effect the other way counts as inactive or inconclusive. Potency is read from the fitted curve at half-maximal effect.

SMILES	FLuc modulator	ELG1 genotox	NPC1 prom act	Rab9 prom act	KinaseGlo FLuc	SMN2 splice enh
CC(=O)N[C@H]1C(O[C@@H]2O[C@H](C[C@@H](O)[C@H]3O[C@@H](N4CCC(=O)NC4=O)[C@H](O)[C@@H]3O)[C@H](O)[C@H](O)[C@H]2NC(=O)/C=C/CCCCCCCCCCC(C)C)OC(CO)[C@@H](O)[C@@H]1O (stereo partly specified)	.	.	.	.	-2%[39.9 µM]	.
Fc1ccc(N/N=C/c2ccc(N3CCOCC3)cc2)c(F)c1	12µM*	?	2.5µM*	2µM*	-2%	11µM*
O=C(CNc1ccc(F)cc1)c1ccccc1	15µM*	?	3%	0%	-27%	19%
O=C1CC(=O)N(CCNc2ncc(C(F)(F)F)cc2Cl)C(=O)N1	-11%	-1%	-5%	-3%	-1%	-11%
O=C(CCCN1CCOCC1)c1ccc2c(c1)OCCO2	13µM*	?	?	2µM*	4%	?
CCc1ccc(-n2nc(C)c3c(C(=O)Nc4ccc(Cl)cc4)cc(C)nc32)cc1	-1%	.	.	.	.	.
Cc1ccc(NC(=O)N2CCc3ccccc32)cc1C	0.67µM*	0.65µM*	0.5µM*	0.32µM*	-10%	1.4µM*
O=C(Nc1ccc(F)cc1)Nc1ccc(Cl)cn1	-4%[2.3 µM]	?	26%	?	2%	?
Nc1ccc(-c2nc3ccccc3o2)cc1	6.7µM*	?	?	?	.	.
Cc1ccc(C2c3[nH]c4ccccc4c3C[C@H]3C(=O)N(c4ccccc4C(=O)NCCN4CCOCC4)C(=O)N23)cc1 (stereo partly specified)	1%	-8%	1%	-5%	.	.
COc1cccc(NC(=O)c2ncc(Cl)c(Cl)c2Cl)c1	5.4µM*	-3%	13%	4%	?	26%
N/C(=N\OC(=O)Cc1cccs1)c1ccccc1	15µM*	?	?	27%	-3%	-4%
CCS(=O)(=O)N1CCN(C(=O)C(c2ccccc2)c2ccccc2)CC1	1%	2%	3%	3%	0%	-4%
CCCCNc1nc2ccccc2nc1NS(=O)(=O)c1ccc(F)cc1	0%	-9%	-3%	-9%	.	.
COc1ccc(NC(=O)c2cc(S(=O)(=O)N3CCCC3)c[nH]2)cc1	-1%	1%	-1%	-4%	.	.
Cc1cccc(Nc2ccc([N+](=O)[O-])cc2C(=O)O)c1	?	3%	14%	-1%	0%	6%
Oc1ccc(NCc2ccc(OCc3ccccc3Cl)cc2)cc1	27µM*	.	.	.	.	7%
Cc1nc(NC(=O)c2ccccc2)sc1-c1csc(Nc2cccc(Cl)c2)n1	?	-7%	0%	2%	-3%	-33%
COc1ccc(N2C(=O)c3ccccc3NC23CCCC3)cc1	?	?	4µM*	2.5µM*	-1%	11µM*
NC(=O)c1ccccc1NC(=O)CN1CCCCCC1	4%	-6%	18%	0%	.	.
Cc1ccc(CONC(=O)c2ccccc2)cc1	15µM*	?	?	?	.	.
COc1cccc(NC(=O)[C@H](NC(=O)[C@@H]2Cc3ccccc3CN2)c2ccccc2)c1	?	?	-17%	-3%	.	.
O=C(OCC(=O)c1ccc(Cl)cc1Cl)c1cnccn1	12µM*	3%	-1%	-2%	.	.
O=C(N/N=C/c1c[nH]c2ccccc12)c1ccc(Br)cc1	6.7µM*	?	26%	?	.	.
Cn1cccc1/C=C1\Cc2ccccc2C1=O	6.7µM*	?	-26%	?	11µM*	?
O=c1oc2ccc3ccccc3c2cc1-c1nnc(Nc2ccccc2F)s1	-1%	.	.	.	.	1%
COc1ccc(Cn2c(CNC(=O)c3ccc(N(C)C)cc3)nc3cccnc32)cc1	-6%	.	.	.	.	.
CCCCn1c(/C=C/c2ccco2)nc2ccccc21	13µM*	13%	11%	12%	-19%	16µM*
